According to the supplement of paper PMC7380943:

System: CLZ3 (HCA2 human fibroblast dual HR-NHEJ reporter)
Assay: HR repair efficiency (tdTomato+ cells) relative to control (log10 fold); higher = more homologous recombination
Conditions: 5 µM; doxycycline 0.5 ug/mL
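Note: compound given one day before doxycycline, which switches on I-SceI endonuclease expression to create double-strand breaks within the integrated reporter.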

Structure (SMILES)	HR repair efficiency (log10)
OCC1=C[C@@H](O)[C@]2(O[C@@H]3O[C@H](CO)[C@@H](O)[C@H](O)[C@H]3O)C=CO[C@@H](O[C@@H]3O[C@H](CO)[C@@H](O)[C@H](O)[C@H]3O)[C@H]12 [Melittoside]	0.096
O=C(/C=C/C=C/c1ccc2c(c1)OCO2)N1CCCCC1 [Piperine]	0.0832
C=C1C[C@]2(O)O[C@@]3(CC2=C(C)C)[C@@H](C)CC[C@@H]13 [Isocurcumenol]	-0.239
COc1ccc2[nH]cc(CCNC(C)=O)c2c1 [Melatonin]	0.227
